Reference: PubChem BioAssay AID488969 (Vanderbilt High Throughput Screening Facility, 2010)
In all, about 110,000 compounds were measured (“z-score”: median about -0.1, highest 2% from about 2 on). The sample holds the highest values, similar compounds and a random draw of the others, so the mix is not that of the screen. Activity calls are given as the source filed them.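 Rule for the calls: active = z-score in the third read window above 3 or below -3; inactive = the rest.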

These compounds were tested against Metabotropic glutamate receptor 8 (Rattus norvegicus) (UniProt P70579) (assay: mGluR8 Gi/Go-coupled signaling modulation – cell-based, rat, thallium flux, HTS, primary screen (AID 488969)). Settings: HEK293 rat mGluR8, GIRK (G protein-gated inwardly rectifying potassium channel) thallium flux, FluoZin2; at 10 µM; stronger effect = higher value; submaximal glutamate (EC20) added with thallium.
Metabotropic glutamate receptor 8 (Rattus norvegicus), sequence (P70579 whole entry, looked up): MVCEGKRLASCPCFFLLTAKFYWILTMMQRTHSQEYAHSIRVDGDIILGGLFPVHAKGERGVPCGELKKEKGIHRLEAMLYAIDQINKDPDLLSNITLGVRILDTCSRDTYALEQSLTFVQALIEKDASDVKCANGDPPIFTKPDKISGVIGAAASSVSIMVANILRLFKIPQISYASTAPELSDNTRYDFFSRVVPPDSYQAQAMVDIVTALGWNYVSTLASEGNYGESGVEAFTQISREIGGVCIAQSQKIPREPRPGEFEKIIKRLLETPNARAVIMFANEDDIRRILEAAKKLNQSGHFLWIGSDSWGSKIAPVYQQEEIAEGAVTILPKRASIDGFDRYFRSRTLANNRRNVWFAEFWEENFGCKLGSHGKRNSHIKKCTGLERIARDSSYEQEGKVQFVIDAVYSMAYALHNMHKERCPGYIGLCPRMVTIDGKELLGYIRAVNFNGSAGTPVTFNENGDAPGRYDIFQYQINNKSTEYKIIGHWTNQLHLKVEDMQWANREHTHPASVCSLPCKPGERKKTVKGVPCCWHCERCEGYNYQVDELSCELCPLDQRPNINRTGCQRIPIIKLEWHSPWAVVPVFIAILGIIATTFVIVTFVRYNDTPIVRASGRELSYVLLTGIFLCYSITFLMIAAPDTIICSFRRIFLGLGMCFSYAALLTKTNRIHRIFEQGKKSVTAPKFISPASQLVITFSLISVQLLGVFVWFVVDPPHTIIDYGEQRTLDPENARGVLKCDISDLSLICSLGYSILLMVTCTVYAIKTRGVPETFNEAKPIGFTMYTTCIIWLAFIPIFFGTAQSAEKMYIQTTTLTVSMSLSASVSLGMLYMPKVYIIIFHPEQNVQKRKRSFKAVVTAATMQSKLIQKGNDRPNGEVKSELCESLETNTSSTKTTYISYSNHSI

In the case of `Cc1[nH]n(-c2ccc(Cl)cc2)c(=O)c1/C=N/c1nnc(-c2ccccc2)s1`, the z-score is reported as 8.81 (active).
For `O=C(CSCCO)Nc1ccccc1`, the z-score was 3.04 (active).
With `O=C1/C(=C\c2ccccn2)SC(=S)N1Nc1ncc(C(F)(F)F)cc1Cl` the z-score was 3.17 (active).
With `CN(C)S(=O)(=O)c1cccc(NC(=O)Cc2ccc(Cl)cc2)c1` the z-score was 4.58 (active).
For `CN(C)S(=O)(=O)c1cccc(NC(=O)COc2cccc(C#N)c2)c1`, the z-score was 3.82 (active).
For `Cc1ccc(NCC(=O)Nc2cccc(S(=O)(=O)N(C)C)c2)c(Cl)c1`, the z-score was 4.79 (active).
For `O=C(CSc1nc(O)cc(=O)n1-c1ccccc1)N1CCCCC1`, the z-score was 4.46 (active).
For `COc1ccc(Cn2nnnc2C(c2ccc(F)cc2)N2CCN(C3CCCC3)CC2)cc1` (centres undefined), the z-score was 3.92 (active).
`Cc1cc2[nH]c(=O)c3ccccc3n2n1` was tested, and the z-score was 4.8 (active).
With `CC1CN(C(=O)C2CCCCC2)C(C)CN1C(=O)C1CCCCC1` (centres undefined) the z-score was 11.1 (active).
`Cc1cc2c(cc1C)C(=O)NC(C)(C)C2` was tested, and the z-score was 5.66 (active).
In the case of `Cc1ccc(C)c(Nc2c([N+](=O)[O-])cc(C(=O)N3CC(=O)Nc4ccccc43)cc2[N+](=O)[O-])c1`, the z-score is reported as 4.62 (active).
For `COc1ccc(OC)c(NC(=O)C2CC(=O)N(c3ccc(Br)cc3)C2)c1` (centres undefined), the z-score was 3.63 (active).
In the case of `CCn1c(SCc2nc(-c3ccccc3)no2)nc2ccccc21`, the z-score is reported as 3.16 (active).
In the case of `COC(=O)c1ccc2c(=O)n(C3CCCCC3)c(SCC#N)nc2c1`, the z-score is reported as 3.63 (active).
`CCOC(=O)c1ccc(NC(=O)Nc2ccc(OC)c(OC)c2)cc1` was tested, and the z-score was 6.79 (active).
With `Cc1ccc(OC(=S)Nc2ccccc2)c(C)c1` the z-score was 3.2 (active).
With `COc1ccc(C)cc1NC(=O)NCCC1=CCCCC1` the z-score was 10.6 (active).

First: Cc1[nH]n(-c2ccc(Cl)cc2)c(=O)c1C=NC12CN3CN(CN(C3)C1)C2
Second: CCc1nnc(NS(=O)(=O)c2ccc(N=Cc3c(C)[nH]n(-c4ccc(Cl)cc4)c3=O)cc2)s1
The z-score of the first is higher: -0.111 for the first, -0.276 for the second.

Compared with `O=C(O)CSCC(=O)Nc1ccccc1`, `O=C(O)CCCSCC(=O)Nc1ccccc1` is higher in z-score: 0.00603 for the first, 0.633 for the second.

Compared with `Cc1ccc(C2=[N+]([O-])C3(CCCCC3=O)N(O)C2(C)C)cc1` (centres undefined), `Cc1ccc(N(C(C)C(=O)Nc2ccc(S(=O)(=O)N3CCOCC3)cc2)S(C)(=O)=O)cc1` (centres undefined) is higher in z-score: 0.0871 for the first, 0.137 for the second.

Going from `O=C(COC(=O)Cc1cccc2ccccc12)Nc1ccccc1-c1ccccc1` to `CCCC(=O)OCC(=O)Nc1ccccc1Sc1ccccc1`, the z-score falls from -0.174 to -0.604.

Compared with `COc1cc(/C=C2\SC(=S)N(Nc3ncc(C(F)(F)F)cc3Cl)C2=O)ccc1O`, `O=C1/C(=C/c2ccc(F)cc2)SC(=S)N1Nc1ncc(C(F)(F)F)cc1Cl` is lower in z-score: 1.29 for the first, 0.426 for the second.

First: CCOC(=O)CC1C(=O)NCCN1C(=O)c1cc2c(=O)n3ccccc3nc2s1 (centres undefined)
Second: CCOC(=O)CSc1nc2ccccc2c(=O)n1C1CCCC1
The z-score of the first is lower: -0.533 for the first, 0.684 for the second.

Going from `CN(C)S(=O)(=O)c1cccc(NC(=O)COC(=O)CCSc2ccc(Cl)cc2)c1` to `Cc1cc(=O)oc2cc(OCC(=O)Nc3cccc(S(=O)(=O)N(C)C)c3)ccc12`, the z-score falls from 0.722 to -0.0464.

Compared with `CCNc1ccc(S(=O)(=O)N(C)C)cc1NCC(=O)Nc1ccc(F)c(Cl)c1`, `Cc1c(Cl)cccc1NC(=O)CNc1cccc(S(=O)(=O)N(C)C)c1` is lower in z-score: 0.204 for the first, -0.138 for the second.

Compared with `O=C(Cc1ccc(Cl)cc1)Nc1cccc(S(=O)(=O)Nc2ccccc2F)c1`, `O=C(CN1C(=O)CCS(=O)(=O)c2ccccc21)Nc1cccc(F)c1` is lower in z-score: 0.371 for the first, -0.608 for the second.

Compared with `CCN(CC)S(=O)(=O)c1cccc(NC(=O)COc2ccc(C#N)cc2OC)c1`, `CCOC(=O)c1ccccc1NC(=O)Nc1ccc(OC)c(OC)c1` is higher in z-score: -0.191 for the first, 0.154 for the second.

Compared with `CC1CN(c2c3c(nc4ncnn24)CCCC3)CC(C)O1` (centres undefined), `c1ccc(-c2noc(CSc3nnnn3C3CCCCC3)n2)cc1` is higher in z-score: -0.374 for the first, -0.0529 for the second.

Compared with `CCCCc1ccc(-c2csc(/C(C#N)=C/c3ccco3)n2)cc1`, `CCn1c(SCc2nc(-c3ccccc3)no2)nnc1-c1ccco1` is lower in z-score: -0.275 for the first, -0.421 for the second.

Going from `CCOCCCNC(=O)c1ccc(CS(=O)(=O)Cc2cccc(C)c2)o1` to `Cc1ccc(C)c(OCCCC(=O)Nc2nccs2)c1`, the z-score falls from 0.789 to -0.0356.

Compared with `O=C1CC(N2CCC(O)(c3ccc(Cl)cc3)CC2)C(=O)N1` (centres undefined), `O=C1NC(=O)C2(COC(c3ccccc3Cl)OC2)S1` (centres undefined) is lower in z-score: 0.198 for the first, -0.116 for the second.

Compared with `COc1cccc(NC(=O)N(CCCN2CCOCC2)C(C)c2cc3ccccc3o2)c1` (centres undefined), `CCOc1ccc(N2CC(C(=O)Nc3ccccc3OC)CC2=O)cc1` (centres undefined) is higher in z-score: -2.21 for the first, 1.1 for the second.

Going from `CCN(C(=O)CCN1C(=O)c2ccccc2C1=O)C1CCCCC1` to `Nc1nc(SCC(=O)NC2CCCC2)[nH]c(=O)c1-c1ccccc1`, the z-score falls from 0.156 to -0.603.

Going from `NC(=O)CSc1nc(O)cc(=O)n1-c1ccccc1` to `O=C(CSc1nc2ccccc2c(=O)n1-c1ccccc1)N1CCCC1`, the z-score falls from 0.418 to -0.689.

Compared with `Fc1ccc(C(c2nnnn2Cc2ccco2)N2CCN(C3CCCCC3)CC2)cc1` (centres undefined), `Fc1ccc(C(c2nnnn2Cc2cccs2)N2CCN(C3CCCC3)CC2)cc1` (centres undefined) is lower in z-score: 2.31 for the first, 1.73 for the second.

First: CC(C)C(c1nnnn1Cc1ccco1)N1CCN(C2CCCC2)CC1 (centres undefined)
Second: COc1ccc(Cn2nnnc2C(c2ccc(C)cc2)N2CCN(C3CCCC3)CC2)cc1 (centres undefined)
The z-score of the first is lower: -0.255 for the first, 0.353 for the second.

Compared with `COc1ccc(Cn2nnnc2C(c2ccccc2Cl)N2CCN(C3CCCC3)CC2)cc1` (centres undefined), `O=C(c1cc2nc(-c3ccco3)cc(C(F)(F)F)n2n1)N1CCN(Cc2ccccc2)CC1` is lower in z-score: 1.79 for the first, -0.1 for the second.

Compared with `N#Cc1nc(-c2ccccc2)oc1NCC1CCCO1` (centres undefined), `CCn1c(SCc2nc(-c3ccccc3)no2)nnc1-c1cccs1` is higher in z-score: -0.084 for the first, 1.84 for the second.

Going from `Cc1nn2c([nH]c(=O)c3ccccc32)c1C=O` to `CCOC(=O)c1cnn2c1[nH]c(=O)c1ccccc12`, the z-score rises from 0.184 to 1.54.

Compared with `CCOC(=O)c1ccccc1NC(=O)Cc1ccccc1OC`, `COC(=O)c1ccccc1NC(=O)C1CC(=O)N(c2ccccc2)C1` (centres undefined) is higher in z-score: -0.663 for the first, -0.0106 for the second.

Compared with `CCCOc1ccccc1N/C(=N/c1nc(C)cc(C)n1)NC(=O)COc1ccc(OC)cc1`, `COc1ccc(NC(=O)Nc2cc(C)ccc2OC)cc1` is higher in z-score: 0.266 for the first, 2.83 for the second.

Compared with `CC1CN(C(=O)C2CC2)C(C)CN1C(=O)C1CC1` (centres undefined), `CC1CN(C(=O)C2CCCC2)C(C)CN1C(=O)C1CCCC1` (centres undefined) is higher in z-score: 0.00492 for the first, 0.888 for the second.

Compared with `Cc1ccccc1NC(=O)c1cn(-c2ccccc2)nc1-c1ccccc1`, `c1ccc(-c2noc(CSc3nnnn3-c3ccccc3)n2)cc1` is higher in z-score: 0.316 for the first, 2.18 for the second.

Compared with `O=C(Nc1ccccc1)Nc1ccc2snnc2c1`, `COc1ccc(NC(=O)Nc2cc(C)ccc2F)cc1` is higher in z-score: -0.373 for the first, 0.0419 for the second.

Compared with `CC(C)c1ccc(Oc2cccc(C(=O)/C(C#N)=C/N(C)C)c2)cc1`, `Cc1cccc(C(=O)/C=C2/c3ccccc3CC(C)(C)N2C)c1` is lower in z-score: -0.286 for the first, -0.509 for the second.

First: CC(C)c1ccc2c(c1)C(=O)NC(C)(C)C2
Second: CC1(C)Cc2ccccc2C(=O)N1
The z-score of the first is lower: -0.156 for the first, 0.0959 for the second.

Compared with `Cc1ccc(Nc2c([N+](=O)[O-])cc(C(=O)N3CC(=O)Nc4ccccc43)cc2[N+](=O)[O-])c(C)c1`, `CCc1cccc(Nc2c([N+](=O)[O-])cc(C(=O)N3CC(=O)Nc4ccccc43)cc2[N+](=O)[O-])c1` is lower in z-score: -0.162 for the first, -1.1 for the second.

First: O=C(c1ccc(O)cc1)c1ccc(Cl)cc1
Second: Cc1ccc(OC(=S)Nc2ccc(O)cc2)cc1
The z-score of the first is lower: -0.563 for the first, 0.0849 for the second.

Compared with `CCOC(=O)Nc1cc2c(cc1C(C)=O)OCO2`, `CCOC(=O)C1=C(C)NC(=O)NC1c1cccnc1` (centres undefined) is lower in z-score: 0.657 for the first, 0.62 for the second.

First: COC(=O)c1ccccc1NC(=O)C1CC(=O)N(c2ccc(C)cc2)C1 (centres undefined)
Second: COC(=O)c1ccccc1NC(=O)C1CC(=O)N(c2ccc(F)cc2)C1 (centres undefined)
The z-score of the first is lower: -0.265 for the first, 2.15 for the second.

First: COc1ccc(Cl)cc1NC(=O)C1CC(=O)N(c2ccc(F)cc2)C1 (centres undefined)
Second: COc1ccc(OC)c(NC(=O)Nc2ccc(Cl)cc2)c1
The z-score of the first is lower: 0.0135 for the first, 0.245 for the second.

Going from `O=C(CCC(=O)OCC(=O)c1cccc([N+](=O)[O-])c1)Nc1cccc(Cl)c1Cl` to `Cc1nn(CC(=O)Nc2cccc(S(N)(=O)=O)c2)c(C)c1[N+](=O)[O-]`, the z-score falls from -0.0921 to -0.212.

Going from `O=C(c1ccc(N2CCN(CCO)CC2)nc1)N1CCOCC1` to `CC(C)c1[nH]nc2c1C(c1cccc(OC(=O)N3CCOCC3)c1)C(C#N)=C(N)O2` (centres undefined), the z-score falls from 0.0375 to -1.23.

Compared with `CC12CC(c3ccccc3O1)N(C(=O)c1ccco1)C(=S)N2c1ccc(F)cc1` (centres undefined), `CC(C)OC(=O)c1cc2c(ccn2C)n1CC(=O)N(Cc1ccccc1)c1ccc(F)cc1` is higher in z-score: -0.812 for the first, -0.00352 for the second.

Compared with `CCOC(=O)c1nnn(-c2nonc2N)c1COc1ccc(F)cc1`, `Cc1ccc(OC(=S)Nc2ccc(F)cc2)cc1` is higher in z-score: -0.0888 for the first, 0.0616 for the second.

First: O=C(CCCOc1ccccc1)Nc1nccs1
Second: Cc1ccccc1OCCCC(=O)Nc1nccs1
The z-score of the first is lower: -1.29 for the first, 2.49 for the second.

Compared with `COCCCn1c(=N)c(C(=O)NCc2ccc3c(c2)OCO3)cc2c(=O)n3ccccc3nc21`, `CCOC(=O)CSc1nc2cc(C(=O)NCc3ccco3)ccc2c(=O)n1C1CCCCC1` is higher in z-score: -0.494 for the first, 0.724 for the second.

First: COc1ccccc1/C=N/NC(=O)CC(=O)NCc1cccnc1
Second: COc1cc(OC)c(OC)cc1/C=N/NC(=O)c1ccc(=O)n(C)c1
The z-score of the first is higher: -0.2 for the first, -0.238 for the second.

Compared with `O=C1NC(=O)C2(COC(c3cccnc3)OC2)S1` (centres undefined), `O=C(c1ccccc1NS(=O)(=O)c1cccs1)N1CCCC1` is lower in z-score: 2.49 for the first, 0.676 for the second.

Going from `CCCCn1c(CN2CCN(c3ccc(F)cc3)CC2)nc2c1c(=O)n(C)c(=O)n2C` to `CCOCCN1CCN(c2c(CC)c(C)nc3cc(-c4cc(OC)cc(OC)c4)nn23)CC1`, the z-score falls from -0.751 to -0.938.

First: c1ccc(CSc2nnnn2-c2ccccc2)cc1
Second: FC(F)(F)c1ccc(CSc2nccn2-c2ccccc2)cc1
The z-score of the first is lower: -0.542 for the first, 0.167 for the second.

Going from `CCCCOC(=O)c1ccc(NC(=O)Nc2ccc(OC)c(OC)c2)cc1` to `COc1ccc(C(=O)NCCC2=CCCCC2)cc1OC`, the z-score falls from -0.113 to -0.214.

`COc1ccc(NC(=O)C(=O)NCCC2=CCCCC2)c(OC)c1` was tested, and the z-score was -0.33.
